# NADH enzymes = inhibitors of PK/LDH coupling enzymes, profiling panel, artefact control, biochemical, MLSMR library. coupled PK/LDH NADH assays, four targets. IC50, µM (doses to about 10 µM), inactives show at the top dose inhibition. 65,000 tested, 0.02% active. AID 774, 2007;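 active = single-dose screening hits from any of four coupled enzyme assays that gave an IC50 when retested across doses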;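 note: the DPM-DC format reads NADH fluorescence rather than 340 nm absorbance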
# Spn PMK inh = S. pneumoniae PMK inhibitors, primary screen, biochemical, mevalonate pathway, pilot trial included | phosphomevalonate kinase (Streptococcus pneumoniae D39) | purified PMK, PK/LDH-coupled NADH absorbance 340 nm | inhibition, % at 10 µM | 65,000 tested, 0.49% active | AID 539, 2006;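 active = top-ranked compounds by inhibition in the single 10 µM screen, taking a fixed number of the strongest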;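 note: 0% = full reaction with DMSO carrier and 100% = background rate without enzyme reaction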
# Abs 340nm = compound light absorbance at 340 nm, profiling panel, artefact control, biochemical, MLSMR library, data from PS, PMK, MK assays; compound absorbance at 340 nm, fold over control; fold change at 10 µM; 65,000 tested, under 10 active;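 active = at 10 µM dose, initial 340 nm absorbance at least 2 fold that of control wells; inactive = change under 2 fold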;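 note: initial absorbance extrapolated from kinetic A340 decline of NADH oxidation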
# MK inhibit = S. pneumoniae MK inhibitors, primary screen, biochemical, PK/LDH-coupled NADH absorbance | mevalonate kinase [Streptococcus pneumoniae D39] | purified MK, PK/LDH-coupled NADH absorbance 340 nm | inhibition, % at 10 µM | 65,000 tested, 0.48% active;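 active = ranked among the strongest by inhibition in the single 10 µM screen, a fixed top-ranked set picked for dose follow-up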
# Fluor 339 460 = intrinsic fluorescence of library compounds, ex339/em460 – biochemical, MLSMR library, data from DPM-DC assay, artefact control, profiling panel. 65,000 tested, 5.5% active. AID 709, 2007. compound autofluorescence, ex339/em460 nm, NADH buffer; stronger effect = higher value; 1 = no-compound wells, NADH background. fluorescence fold increase at 10 µM;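 active = at 10 µM, mean starting fluorescence two-fold or more over control wells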;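 note: signal is the first read of a kinetic run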
# DPM-DC inhibit = S. pneumoniae DPM-DC inhibitors, primary screen, biochemical, PK/LDH-coupled NADH fluorescence. calls only at 10 µM. AID 556, 2006. 65,000 tested, 0.49% active. purified DPM-DC;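 active = the 320 compounds with the highest percent inhibition in the single-dose primary screen, excluding strongly autofluorescent ones, cut at about 32% in these data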;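 note: kinetic rate of NADH fluorescence loss reporting ADP formed by the decarboxylase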
# Active calls of the source: *; i = inactive; . = not tested or not shown; + = active, no number; [ ] = dose if it differs, or a comment. The list is not random: actives were taken first. Their share in the collection is about 6.8%.
SMILES,NADH enzymes,Spn PMK inh,Abs 340nm,MK inhibit,Fluor 339 460,DPM-DC inhibit
COc1cc(CN2CCN(C(=O)CC(C)C)CC2)cc(OC)c1OC,21%,12,1,52*,1.1,i
COc1ccc(S(=O)(=O)N2CCN(C(=O)CCC3CCCC3)CC2)cc1,7%,6,1,7,1.1,i
CCOCC(=O)Nc1cc(-c2cn3cccnc3n2)ccc1C,7%,14,1.1,0,5.3*,.
CCOC(=O)c1cnn2c(C)cc(-c3ccccc3)nc12,9%,12,1.1,6,3.7*,.
CCC(=O)c1cc2c(cc1NC(=O)c1ccc(C)cc1)OCCO2,6%,0,1.1,11,3.1*,.
Cc1nnc(SCCN2CCOCC2)n1C,18%,0,1,52*,1.1,i
CC1(C)Cc2c(sc3nc(SCC(=O)O)[nH]c(=O)c23)CO1,6%,0,1.1,13,1.2,i
CCCCN(C)C(=O)CCCCn1c(=O)[nH]c2cc(OCC)c(OCC)cc2c1=O,4%,9,1,4,2.2*,i
Cc1sc(NC(=O)c2oc3ccccc3c2C)c(C#N)c1C,3%,4,1.2,1,3.8*,.
COc1ccccc1OC(=O)c1ccc(SC)cc1OC,4%,5,0.98,0,1,i
COc1cc(OC)c(NC(=O)c2ccco2)cc1Cl,11%,5,0.99,9,1,i
COC(=O)c1ccc2c(c1)N(C)CCS2,3%,4,1.1,1,2.1*,.
Cc1nnc(SCC(=O)Nc2nsc(-c3ccccc3)n2)s1,17%,38*,1.1,14,1.1,i
CN(C)C=Nc1ccc2nn(-c3ccccc3)nc2c1,5%,0,1.2,10,2.2*,.
c1ccc(Cn2nnc3c(N4CCc5ccccc54)ncnc32)cc1,5%,7,1,3,4.3*,.
Cc1ccc2cc(C#N)c(NCCCNC(=O)C3CCCO3)nc2c1 (centres undefined),2%,8,1,4,2.9*,.
C=CCSc1nc2ccccc2n1Cc1nnc(-c2cccs2)o1,6%,11,1,3,1.5,i
CCOCCCNC(=O)C1c2ccccc2C(=O)N2CCc3ccccc3C12 (centres undefined),8%,15,1,9,1.1,i
CCOC(=O)c1cccc(NC(=O)c2cccs2)c1,5%,5,1,6,1.2,i
COc1ccc2cc(C#N)c(SCC(=O)N3CCCC3)nc2c1,6%,1,1,0,1.8,i
Cc1ccc(-n2c(-c3ccncc3)nnc2-c2cccs2)cc1,4%,9,0.99,6,1.3,i
CCOC(=O)c1sc2nc(-c3ccco3)c3c(c2c1N)CC(C)(C)OC3,11%,0,1.1,9,2,i
O=C(NCc1ccc2c(c1)OCO2)c1c[nH]c2ccc(S(=O)(=O)N3CCOCC3)cc2c1=O,10%,17,1.1,2,2*,i
CS(=O)(=O)N1CCCC(C(=O)NCCc2ccccc2)C1 (centres undefined),3%,1,1,7,1.1,i
COc1ccc2[nH]c(=O)c(CN(C)C(=O)C3CCCCC3)cc2c1,5%,9,1.1,1,3.5*,.
SMILES,NADH enzymes,Spn PMK inh,Abs 340nm,MK inhibit,Fluor 339 460,DPM-DC inhibit
C=CCC1(O)C(=O)N2C(=C1C(=O)N1CCOCC1)c1ccccc1CC2(C)C (centres undefined),1%,0,1.1,3,1.1,i
O=C(NCC(=O)N(CC1CCCO1)C(C(=O)NC1CCCC1)c1cccnc1)c1ccco1 (centres undefined),5%,16,1,0,1,i
Oc1oc(-c2ccco2)nc1C=Nc1ccccc1,4%,5,1.1,6,1,i
CCOC(=O)N1CCC(NC(=O)c2cc3c(-c4ccc(Cl)cc4)nn(C)c3s2)CC1,8%,10,1.1,6,2.1*,.
COC(=O)CC1Oc2ccccc2N(Cc2ccccc2)C1=O (centres undefined),1%,0,1.1,4,1.1,i
O=c1n(Cc2ccccc2)c2cc(Cl)cnc2n1Cc1ccccc1,4%,0,1,6,2.8*,i
O=C(NCc1ccccc1)NC1(C(=O)N2CCN(c3ccccc3)CC2)CCCCC1,7%,17,0.97,5,1,i
Cc1cc(C)n2nc(SCC(=O)NCc3ccco3)nc2n1,13%,30*,1,3,0.97,i
COCCCNC(=O)c1cc2c(-c3ccc(Cl)cc3)nn(C)c2s1,1%,0,1.1,1,2.2*,.
O=C(Nc1sc2c(c1C(=O)NC1CCCCC1)CCC2)c1ccco1,11%,9,1.1,12,3.6*,.
Cc1occc1-c1nnc(SCC(=O)N2CCOCC2)n1CCc1ccccc1,8%,13,0.97,10,1,i
COC(=O)c1ccc(C(=O)OC)c(NC(=O)c2cc3ccccc3o2)c1,2%,6,1,0,1.1,i
O=C(NCc1cccnc1)C1c2ccccc2C(=O)N1C1CCCC1 (centres undefined),1%,0,1,4,1.1,i
O=c1c2[nH]c3cccc(Cl)c3c2ncn1Cc1ccncc1,4%,1,1,12,1.5,i
CC(C)c1nc(N2CCOCC2)c(C#N)c2c1CCCC2,6%,1,1,10,2.1*,.
CC(NC(=O)c1cccc(N2CCCC2=O)c1)c1ccc2c(c1)OCCO2 (centres undefined),17%,18,1,0,1.4,+
OCCCc1nc2n(n1)C(c1ccccc1Cl)C=C(c1cccs1)N2 (centres undefined),4%,7,1.1,0,3.8*,.
Cc1nnc2sc(-c3ccc(NC(=O)CSc4ccc(Cl)cc4)cc3)nn12,4%,5,1.1,4,1.6,i
C/C=C/CSc1nc2c(c(=O)[nH]c(=O)n2C)n1Cc1ccc(C)cc1,2%,0,0.99,6,1,i
COCC(=O)Nc1c(C(=O)Nc2ccccc2OC)oc2ccccc12,2%,11,1,2,1.2,i
CCc1ccc(NC(=O)CCNS(=O)(=O)c2cccc3nonc23)cc1,2%,0,1,5,1.1,i
CCCN(CCC)c1nc2ccccc2nc1C(C#N)C(=O)OCCOC (centres undefined),4%,5,1,7,1.5,i
C=CCn1c(NC(=O)c2ccccc2Cl)c(C#N)c2nc3ccccc3nc21,9%,11,1.1,6,3.8*,.
O=C(O)c1cc(=O)c2c(OCC(O)COc3cccc4oc(C(=O)O)cc(=O)c34)cccc2o1,2%,0,0.99,7,1,i

# Compound activity as filed in PubChem.
